# Experimental data from article PMC4336329 (PLoS ONE, 2015).
# Hit rate of the full screen: of about 310,000 compounds, about 14,000 (4.5%) showed an effect of 50% or more. Effects have a minus sign here. The sample holds strong results, similar compounds and a random draw of the others, so the mix is not that of the screen.
# Target: human ether-à-go-go-related gene (hERG) potassium channel (human, UniProt Q12809)
# Assay: primary screen, population patch clamp on CHO cells stably expressing hERG; higher = less effect of the substance
# 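Note: peak tail current of the secondary pulse compared with the same well before compound.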
# Sequence of human ether-à-go-go-related gene (hERG) potassium channel (Q12809 whole entry, looked up): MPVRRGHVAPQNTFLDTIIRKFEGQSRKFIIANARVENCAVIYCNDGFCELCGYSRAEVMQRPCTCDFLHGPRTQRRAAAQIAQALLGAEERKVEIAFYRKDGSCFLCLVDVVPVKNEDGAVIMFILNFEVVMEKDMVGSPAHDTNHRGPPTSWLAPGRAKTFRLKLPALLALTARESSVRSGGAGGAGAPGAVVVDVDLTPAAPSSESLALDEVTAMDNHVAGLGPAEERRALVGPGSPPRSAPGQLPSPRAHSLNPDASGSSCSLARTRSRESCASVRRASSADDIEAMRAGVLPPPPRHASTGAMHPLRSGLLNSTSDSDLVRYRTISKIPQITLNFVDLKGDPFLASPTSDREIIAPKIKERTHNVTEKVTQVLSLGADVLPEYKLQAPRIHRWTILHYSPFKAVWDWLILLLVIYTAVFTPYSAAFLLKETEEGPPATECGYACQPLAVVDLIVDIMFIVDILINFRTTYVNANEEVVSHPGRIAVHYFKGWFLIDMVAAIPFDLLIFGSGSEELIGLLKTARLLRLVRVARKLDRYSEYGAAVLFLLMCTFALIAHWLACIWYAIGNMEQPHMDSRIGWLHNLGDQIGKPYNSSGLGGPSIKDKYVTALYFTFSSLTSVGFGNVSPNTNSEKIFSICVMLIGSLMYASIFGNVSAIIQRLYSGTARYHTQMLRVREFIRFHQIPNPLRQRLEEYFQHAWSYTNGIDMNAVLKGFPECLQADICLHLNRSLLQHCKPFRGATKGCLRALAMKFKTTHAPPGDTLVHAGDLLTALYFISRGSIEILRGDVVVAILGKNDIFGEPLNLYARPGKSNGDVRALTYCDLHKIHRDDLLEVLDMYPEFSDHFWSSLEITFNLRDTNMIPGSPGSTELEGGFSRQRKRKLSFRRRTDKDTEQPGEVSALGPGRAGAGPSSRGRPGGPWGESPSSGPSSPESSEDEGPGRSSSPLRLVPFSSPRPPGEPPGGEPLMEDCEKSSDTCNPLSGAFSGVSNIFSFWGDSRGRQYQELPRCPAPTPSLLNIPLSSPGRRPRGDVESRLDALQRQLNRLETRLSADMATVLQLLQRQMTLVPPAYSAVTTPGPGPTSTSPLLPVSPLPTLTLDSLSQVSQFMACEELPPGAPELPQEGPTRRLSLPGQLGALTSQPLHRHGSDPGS
row,Structure (SMILES),"hERG current change (%, negative = inhibition) at 10uM [%]"
1,COc1ccc(NC(=O)CN(C)S(=O)(=O)c2cccc3nsnc23)cc1OC,-10.3
2,COc1ccc(OC)c(Nc2cc(C)c3ccccc3n2)c1,2
3,Oc1ccccc1-c1nc(NCCN2CCOCC2)c2ccccc2n1,-26.2
4,O=C(c1cccnc1)N1N=C(c2cccs2)CC1c1ccc(F)cc1 (stereo not shown),-34.7
5,O=C(NCCC1CCCCN1S(=O)(=O)c1ccccc1)C(=O)Nc1ccccc1 (stereo not shown),-12.3
6,O=c1c2ccccc2nc(/C=C/c2ccccn2)n1-c1ccccc1,10.9
7,COC(=O)C1=C(c2ccc(F)cc2OCc2ccccc2)C[C@@H]2CC[C@H]1N2C(=O)NCc1cccc(OC)c1,2.72
8,Cc1ccc(-c2csc(NC(=O)c3ccco3)n2)cc1C,-15.6
9,Cc1ccc(OCCCCn2c(CO)nc3ccccc32)cc1,-14.6
10,O=C1C2C3C=CC(C3)C2C(=O)N1/N=C/c1cn(Cc2ccc(F)cc2)c2ccccc12 (stereo not shown),5.84
11,CS(=O)(=O)Nc1cccc(C2=NN(C(=O)c3ccccc3)C(c3cccs3)C2)c1 (stereo not shown),-14
12,Cc1noc(C)c1S(=O)(=O)N1CCC(C(=O)N2CCN(c3ccc(F)cc3)CC2)CC1,-41.4
13,CN(C)CCn1c2c(c(SCC(=O)Nc3cccc4ccccc34)nc1=O)CCCC2,-40.4
14,CCN(CC1CCCO1)C(=O)c1cc(COc2ccc(OC)cc2Cl)on1 (stereo not shown),-5.59
15,O=C(NCCN1C(=O)S/C(=C\c2cccnc2)C1=O)c1cc(S(=O)(=O)N2CCOCC2)ccc1F,-59
16,COc1ccc(CCC(C)Nc2ccc(F)c(F)c2)cc1 (stereo not shown),5.47
17,O=S(=O)(c1ccccc1)c1nc(-c2ccc(F)cc2)oc1NCC1CCCO1 (stereo not shown),-34.6
18,COc1ccc(OCC(=O)N2CCN(C3CCC(c4ccccc4)CC3)CC2)cc1 (stereo not shown),-54.4
19,COc1ccc(-c2cc3nc(C)cc(N)n3n2)cc1,3.53
20,COc1ccc(/C=N/NC(=S)Nc2ccccc2)cc1COc1ccc(Br)cc1,-1.6
21,O=C(NC1CCCCC1)N1CCCC(c2nc(-c3cccs3)no2)C1 (stereo not shown),-10.5
22,N#Cc1c(F)cccc1N1CCC(C#N)CC1,8.29

row,Structure (SMILES),"hERG current change (%, negative = inhibition) at 10uM [%]"
1,Cc1cccc(NC(=O)CN2C(=O)CSC2=O)c1,14.5
2,COc1ccc(F)c(CN2CCC(CO)(Cc3cccc(C(F)(F)F)c3)CC2)c1,-58.4
3,O=C(CSc1nnc(NC(=O)c2ccccc2C(=O)O)s1)Nc1ccccc1Cl,24
4,CCN(CC)CCN(C(=O)c1ccc2c(c1)CCCC2)c1nc2ccc(C)cc2s1.Cl,10.1
5,O=C(Nc1ccc(Cl)cn1)C1CCCN(c2ncnc3c2nc2n3CCCCC2)C1 (stereo not shown),-57.7
6,COc1ccc(NC(=O)CCCN2C(=O)CN(C)C2=O)c(OC)c1,-4.4
7,CN(CCCNC(=O)CSc1cc(=O)n(C)c2cc(Cl)ccc12)Cc1ccccc1,-63.5
8,CCOC(=O)c1cnn(-c2cc(C)c3ccccc3n2)c1N,-1.77
9,COc1ccc(N(CC(=O)N2CCN(c3ccccc3F)CC2)S(=O)(=O)c2c(C)n[nH]c2C)cc1,-20.6
10,Cl.OCCN1CCN(c2nc(NCc3ccco3)c3ccccc3n2)CC1,-75.3
11,Cc1ccc(-c2c[n+](CC(=O)Nc3cc(=O)n(C)c(=O)n3C)c3n2CCC3)cc1.[Cl-],-0.179
12,O=C(Nc1c(C(=O)N2CCC(N3CCCCC3)CC2)oc2ccccc12)c1ccc(F)cc1,-65.8
13,CCc1nnc(NC(=O)CCC(=O)NC2CC2)s1,-50.5
14,COC(=O)c1ccc(N2CCN(C)CC2)c(NC(=O)c2ccc(-c3ccc(Cl)cc3)o2)c1,7.11
15,O=C(Cn1c(NCCO)nc2ccccc21)NCC(F)(F)F,10.4
16,Br.CCCCCCCCn1ccc(=N)cc1,-27
17,COc1ccc(NC(=O)CCN2CCN(S(=O)(=O)c3ccc(F)cc3)CC2)cc1,-6.32
18,Cn1c(=O)c2c(nc(OCc3cccnc3)n2Cc2ccccc2)n(C)c1=O,-32.8
19,CCOc1ccccc1Nc1nc(N)nc(CN(C)C2CCCCC2)n1,-76.1
20,Cc1ccsc1C(=O)C1CCCN(Cc2cn(C)nc2C)C1 (stereo not shown),-40.9
21,CCOC(=O)c1[nH]ncc1CN1CCC(Cc2cccc(OC)c2)(C(=O)OCC)CC1,-37.6
